{"source": "paper PMC7819943", "about": "“Rice protein-binding microarrays: a tool to detect cis-acting elements near promoter regions in rice”", "note": "Over roughly 68,000 sequences, “fluorescence intensity (a.u.)” has its median near 9,100; the highest 2% begin near 16,000. Many of the other results were omitted from the sample, so the highest values are more common in it than they were."}
{"target": "OsWRKY34 (Oryza sativa, UniProt Q0JBA9 1-250)", "sequence (Q0JBA9 entry or part of it)": "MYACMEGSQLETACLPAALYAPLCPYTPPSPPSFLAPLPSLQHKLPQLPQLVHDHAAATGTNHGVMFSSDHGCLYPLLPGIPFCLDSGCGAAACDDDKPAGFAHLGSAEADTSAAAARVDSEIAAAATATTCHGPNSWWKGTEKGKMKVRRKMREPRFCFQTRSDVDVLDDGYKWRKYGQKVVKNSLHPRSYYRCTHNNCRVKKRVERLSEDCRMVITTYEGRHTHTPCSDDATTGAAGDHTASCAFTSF", "experiment": "protein-binding microarray (RPBM); PBS, 2% BSA, 51.3 ng/ul salmon testes DNA, 50 uM zinc acetate, 200 nM TF, 25 C, 1 h; high values mean tight binding", "conditions": "protein: recombinant; tags: N-terminal polyhistidine and DsRed monomer fusion (pET32a); label: CyDye5-dUTP incorporated in the synthesized complementary strand; 3' TTTTT single-stranded linker to array surface; dsDNA, one strand shown", "method_in_brief": "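Binding signal here means per-feature fluorescence intensity in arbitrary units. The values were read on an Axon 4000B scanner after a custom Agilent array, double-stranded by primer extension with Cy5-dUTP, was incubated with 200 nM protein at 25 °C for 1 h in PBS with 2% BSA, salmon testes DNA and 50 µM zinc acetate, then washed. The proteins were transcription factors with an N-terminal polyhistidine tag and DsRed, expressed in E. coli BL21-CodonPlus and purified on Ni–NTA.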"}
{"sequence": "TCCCTTCAAATATTGTTTTTCTTTTAACACTCAATCTCTCCGGAGTCACCTAGTGCAG", "binding signal": "8940 fluorescence intensity (a.u.)"}
{"sequence": "TAGTCAAACGTTGAAAAAAAAAGTCAACGGCGTCACACATCGGAGTCACCTAGTGCAG", "binding signal": "20900 fluorescence intensity (a.u.)"}
{"sequence": "ATCTCTTTCATCCGATTACTGTGTTTTTTCTGTGGTCCAACGGAGTCACCTAGTGCAG", "binding signal": "8410 fluorescence intensity (a.u.)"}
{"sequence": "TTGTACACTTATGATTTCCTATTTTTGCATATGATTTTGTCGGAGTCACCTAGTGCAG", "binding signal": "8050 fluorescence intensity (a.u.)"}
{"sequence": "AATGTTGTCCTGTCGGCTGCTTCTGCTCCAACGTCAAGTTCGGAGTCACCTAGTGCAG", "binding signal": "8140 fluorescence intensity (a.u.)"}
{"sequence": "TTTGACATCATTGACTTTTTAGCACATATTTGACCGTTCGCGGAGTCACCTAGTGCAG", "binding signal": "14400 fluorescence intensity (a.u.)"}
{"sequence": "AATGTATGACGCCGTTGACTTTTTAACAAATATTTGACATCGGAGTCACCTAGTGCAG", "binding signal": "20300 fluorescence intensity (a.u.)"}
{"sequence": "GCATGTGTTCGTTATGTGTGGTTGGAGATTTTCTCCCACACGGAGTCACCTAGTGCAG", "binding signal": "8470 fluorescence intensity (a.u.)"}
{"sequence": "TCTCCAGCTTTTTTCTGTTCCTCTGGTCTTGATTCTTGAACGGAGTCACCTAGTGCAG", "binding signal": "18200 fluorescence intensity (a.u.)"}
{"sequence": "AGGGTGAACAGAAGAAGATGAATCTAACGGGTGGGTCTCACGGAGTCACCTAGTGCAG", "binding signal": "10800 fluorescence intensity (a.u.)"}
{"sequence": "CCAGTTTGTATCTCATGTATTGGGCCTCGAAATCTGGTATCGGAGTCACCTAGTGCAG", "binding signal": "12200 fluorescence intensity (a.u.)"}
{"sequence": "CCGGGACGTGTGCCGCCGCTTAAGCCCGCTCTTTATACGTCGGAGTCACCTAGTGCAG", "binding signal": "9690 fluorescence intensity (a.u.)"}
{"sequence": "GGGAGTCAAAGTAGACTTATTCTTCCCCAATCCATCTCAGCGGAGTCACCTAGTGCAG", "binding signal": "8330 fluorescence intensity (a.u.)"}
{"sequence": "GTTTTGATTGGCATATGGTCCCTCCAATCCGTGTAATTGTCGGAGTCACCTAGTGCAG", "binding signal": "8320 fluorescence intensity (a.u.)"}
{"sequence": "CCCTCCGTATTTTAATGTATGACGCCGTTGACTTTTTGACCGGAGTCACCTAGTGCAG", "binding signal": "26800 fluorescence intensity (a.u.)"}
{"sequence": "TAGTTTTCTCATGTTCATCAATTTAAATACCTAACAATACCGGAGTCACCTAGTGCAG", "binding signal": "8180 fluorescence intensity (a.u.)"}
{"sequence": "CGCGGGGAGGGAGGGAGGGAAGGAGAGGAGGAAGAGGATGCGGAGTCACCTAGTGCAG", "binding signal": "9410 fluorescence intensity (a.u.)"}
{"sequence": "CAGGACTGCGTGCTCCTTCTCGTTGTTCCTTACTCACCTTCGGAGTCACCTAGTGCAG", "binding signal": "9560 fluorescence intensity (a.u.)"}
{"sequence": "GCCGTTGACTTTTTAACACATGTTTGACCATTCGTCTTATCGGAGTCACCTAGTGCAG", "binding signal": "60200 fluorescence intensity (a.u.)"}
{"sequence": "CAGAGCAGGGGAGGGGAGGGGAGGGGATCCTGGTGAGCCTCGGAGTCACCTAGTGCAG", "binding signal": "17600 fluorescence intensity (a.u.)"}
{"sequence": "GTTAGTGTGTGGTTTGTTGCGTGCAGTCAGGTGCACTCGGCGGAGTCACCTAGTGCAG", "binding signal": "11000 fluorescence intensity (a.u.)"}
{"sequence": "TCGTCATCATCCTCGCCGCCATCGCCATCGCCATTGCCTACGGAGTCACCTAGTGCAG", "binding signal": "9180 fluorescence intensity (a.u.)"}
{"sequence": "GGGCGGAGAGTTGGGGTTTGGGTTGGTGGCGGTGGGCCGGCGGAGTCACCTAGTGCAG", "binding signal": "14800 fluorescence intensity (a.u.)"}
{"sequence": "TTTGGTCAAACTTAAAAAAGTTTGACTACAACTAAATTCACGGAGTCACCTAGTGCAG", "binding signal": "8740 fluorescence intensity (a.u.)"}
{"sequence": "GTTCCTTTCAGAAACTGGCATTCGAGTTTTGAGTTTCTCGCGGAGTCACCTAGTGCAG", "binding signal": "8720 fluorescence intensity (a.u.)"}
